# Compounds with a hit are over-represented: about 12% of the library has one in this group of screens.
# Sfp inh: inhibitors of Bacillus subtilis Sfp phosphopantetheinyl transferase. Q9F4F7. Biochemical Sfp PPTase activity, qHTS. Potency, µM, without a hit: largest response in the series, negative = inhibition, most hits filed as inhibitors. hit rate 3.5% among 310,000. AID 1490;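 note: the enzyme is Sfp with the accession as filed and its product quenches rhodamine fluorescence; 0% = enzyme reaction without inhibitor and -100% = no enzyme wells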
#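 Buffer: 50 mM Hepes-Na pH 7.6, 10 mM MgCl2, 0.01% Nonidet P-40, 0.01% BSA. Enzyme 15 nM, pre-exposed to compound 15 min; substrates then added and fluorescence change tracked over 30 min.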
# RORgamma inh: blocks mouse ROR gamma transcriptional activity. Drosophila S2 Gal4-RORgamma UAS-luciferase reporter, 20 h. Potency, µM (top dose mostly 53.6 µM), for the others: at the top dose activity change, negative = inhibition, usual class: inhibitors. hit rate 5.4% among 310,000; note: nearly all actives have a fitted effect of over 60% in size
# Target sequence (P51450 whole entry, looked up, the tested form may be a part): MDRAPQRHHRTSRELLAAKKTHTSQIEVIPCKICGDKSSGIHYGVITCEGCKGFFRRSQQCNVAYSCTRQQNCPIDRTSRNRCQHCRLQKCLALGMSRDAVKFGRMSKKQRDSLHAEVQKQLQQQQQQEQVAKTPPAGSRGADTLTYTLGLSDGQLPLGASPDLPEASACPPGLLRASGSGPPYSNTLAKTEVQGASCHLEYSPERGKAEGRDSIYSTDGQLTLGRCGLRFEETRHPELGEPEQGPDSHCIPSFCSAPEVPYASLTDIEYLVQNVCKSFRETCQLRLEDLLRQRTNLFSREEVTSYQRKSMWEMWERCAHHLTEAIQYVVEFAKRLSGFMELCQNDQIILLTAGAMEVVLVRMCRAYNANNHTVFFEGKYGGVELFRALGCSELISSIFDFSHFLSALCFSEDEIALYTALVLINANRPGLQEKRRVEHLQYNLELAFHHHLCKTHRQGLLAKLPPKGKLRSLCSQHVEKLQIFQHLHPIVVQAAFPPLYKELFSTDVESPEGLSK
#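 Read-out: Photinus luciferase luminescence; inhibitors lower reporter signal. Insect Schneider cells with Gal4-ROR gamma fusion under metallothionein promoter, UAS reporter; 700 uM final copper sulfate induction, 20 hr, ambient temperature.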
# ALDH1A1 inh: inhibitors of human aldehyde dehydrogenase 1A1. Potency, µM (titrated, usually from 75.3 µM), for inactives: top-dose activity, negative = inhibition, hits mostly inhibitors. Purified ALDH1A1, NADH fluorescence, propionaldehyde substrate. P00352. hit rate 7.3% among 220,000. AID 1030; active = well fitted inhibition curve with a large enough effect, not every such curve was filed as active; inconclusive = small, poorly fitted or top-dose-only effect, or another doubt; inactive = no such curve, though single readings can be large or run the other way;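 note: plate controls were no enzyme wells and a reference inhibitor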
# PLK1 PBD inh: inhibitors of human PLK1 polo-box domain binding; P53350; Plk1 PBD binding of FITC phosphopeptide, fluorescence polarization; Potency, µM, without a hit: max response, negative = inhibition, most hits filed as inhibitors; hit rate 2.8% among 360,000; AID 720504; note: series mostly up to about 57 µM; nearly all actives have a fitted effect of over 65% in size
# VP16 counter: inhibits Gal4-VP16 luciferase reporter, ROR gamma counter-screen | Potency, µM (highest dose often 53.6 µM), inactives show at the highest dose activity, negative = inhibition, hits mostly inhibitors | Drosophila S2 Gal4-VP16 UAS-luciferase, luminescence, 20 h | AID 2546 | hit rate 3.5% among 310,000;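 note: Gal4-VP16 expression switched on by copper sulfate through the metallothionein promoter; nearly all actives have a fitted effect of over 50% in size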
# An asterisk follows results filed as active; u = inconclusive; x = no result given; ! = not confirmed by another sample; [ ] = dose if it differs, or a comment. Unless noted, calls come from the whole dose curve; as a rule, active = well fitted curve in the direction sought with a large enough effect; inconclusive = small, poorly fitted or top-dose-only effect, or another doubt; inactive = no such curve, though single readings can be large; an effect the other way counts as inactive or inconclusive. Unless noted, % is set by controls: 0 for no effect and ±100 for the full control effect; potency is the fitted concentration of half-maximal effect.
SMILES,Sfp inh,RORgamma inh,ALDH1A1 inh,PLK1 PBD inh,VP16 counter
CC1=CC(=O)C2=C(C)C[C@@H](O)[C@@H]3[C@@H](OC(=O)[C@H]3C)[C@H]12,5%,1%[16.9 µM],-1%[20.9 µM],x,-4%[17 µM]
Cc1ncc(CN2CCCC(C(=O)c3cccc(OC(C)C)c3)C2)s1 (stereo not drawn),23%,u,-5%,-2%,26%
[Cl][Pd][Cl].[S-]C1=C2N=CN[C-]2[NH+]=C[N-]1.[S-]c1ncnc2[nH]cnc12,x,x,-11%[13.5 µM],x,x
CCOC(=O)[C@]12Cc3cc(Cl)ccc3[C@H]1N(C1CCCCC1)C(=O)c1cc(OC)ccc12,x,x,x,2.1µM*,x
[Cl-].[Cl-].[Hg+2],u,u,0.14µM*,x,18µM*
O=C1c2ccccc2C(=O)C1C(=O)C(c1ccccc1)c1ccccc1,u,19%,x,x,8%
CCCNC(=O)c1c(N)n(Cc2ccco2)c2nc3ccccc3nc12,u,2%,u,u,-6%
C=CCC1(C(C)CCC)C(=O)N=C(S)NC1=O (stereo not drawn),23%,10µM*,10%,x,-4%
CC(C)(O)C1C2OC(=O)C1[C@]1(O)C[C@H]3O[C@]34C(=O)O[C@H]2[C@]14C (stereo partly drawn) (tested in a mixture with another compound),8%,16%,3%,x,-3%
O=C(Oc1ccc(Cl)cc1)N1CCOCC1,6%,20%,x,11µM*,-2%
C[C@H]1COC2=C1C(=O)C(=O)c1c2ccc2c1CCCC2(C)C,-2%,-8%,13µM*,27µM*,-11%
Cc1ccccc1-n1c(C)cc(/C=C2/C(=O)NC(=O)N(Cc3ccco3)C2=O)c1C,-5%,-39%,3.5µM*,-21%,-2%
CCCCC(=O)N/N=C/c1c(O)n(CCc2ccccc2)c(=O)[nH]c1=O,8%,10µM*,x,-8%,-10%
CCCCn1c(-c2nn(C)cc2Cl)n[nH]c1=S,-13%,13µM*,-1%,-12%,u
COc1ccc(C(=O)O/N=C(/C(N)=O)P(=O)(OC(C)C)OC(C)C)cc1,3%,16µM*,x,-4%,7.9µM*
O=[N+]([O-])/C=C/c1c(OCc2ccccc2)ccc2ccccc12,u,5.6µM*,-8%,x,4.5µM*
CCC[C@@](C)(COC(N)=O)COC(=O)NC(C)C,7%,10%[16.9 µM],5%[20.9 µM],x,3%[17 µM]
Cc1cccc(N/N=C/c2c(O)[nH]c(=S)[nH]c2=O)c1,x,x,x,-2%,x
O=C(c1cc(-c2cccnc2)nc2ccc(Cl)cc12)N1CCC2(CC1)OCCO2,11%,1%,7.1µM*,-12%,-7%
NC(=NCc1ccc(Cl)cc1)SCCCc1cnc[nH]1,-2%,7%,14%,x,2%
CC(C)(C)c1o[nH]c(=O)c1C[C@H](N)C(=O)O,-3%,6%,3%,x,0%
COc1ccc(C(C)=O)cc1COc1ncnc2ccccc12,13%,-4%,1.8µM*,-26%,-28%
COc1ccc(Cc2c(O)[nH]c(=S)[nH]c2=O)cc1,56µM*,-23%,x,27µM*,-2%
CNC(C)[C@@H](O)c1ccc(O)cc1 (stereo partly drawn),-2%,15%,x,x,-13%
CC(C)OCCCNC(=O)c1c(N)n(Cc2cccs2)c2nc3ccccc3nc12,u,u,u,-9%,16µM*
SMILES,Sfp inh,RORgamma inh,ALDH1A1 inh,PLK1 PBD inh,VP16 counter
O=C(O)/C=C/CO,17%,x,-4%,x,x
CCOC(=O)[C@]12Cc3cc4c(cc3[C@H]1N(Cc1ccccc1)C(=O)c1ccccc12)OCO4,x,x,x,-18%,x
COC(=O)C(O)(c1ccc(NC(=S)NC(=O)c2ccccc2)cc1)C(F)(F)F (stereo not drawn),-16%,10µM*,25µM*,-19%,u
COC(=O)c1ccc(C(c2c(C)[nH][nH]c2=O)c2c(C)[nH][nH]c2=O)cc1,-13%,1%,x,21µM*,-3%
C[C@]12C/C(=C/O)C(=O)C[C@@H]1CC[C@@H]1[C@@H]2CC[C@@]2(C)[C@H]1CC[C@]2(C)O,1%,-17%,0.071µM*,x,-13%
O=C(c1cccc(C(F)(F)F)c1)C1CCCN(Cc2ncc[nH]2)C1 (stereo not drawn),-17%,18%,u,-6%,16µM*
[Cd+2].[Cl-].[Cl-],x,x,4µM*,x,x
CCCCCCCCc1[se]c2ccccc2c1[Se]c1ccccc1,1%,0%,1%,x,7%
O=C1NC(=O)N(c2ccccc2)C(=O)/C1=C/C=C/c1ccco1,32µM*,u,x,2.4µM*,u
CCCCn1nc(C)c(C(=O)O)c1Cl,25%,-4%,x,-9%,-5%
NC(=O)c1c(Br)n(C2OC(CO)C(O)C2O)c2ncnc(N)c12 (stereo not drawn),x,x,x,0%,x
O=C(CCCCCn1c(=S)[nH]c2ccccc2c1=O)N1CCC2(CC1)OCCO2,-2%,10µM*,-7%,-4%,u
CCCCCCCCCCCCCC(=O)OC1C(C)[C@@]2(O)C(C=C(CO)C[C@]3(O)C(=O)C(C)=C[C@H]23)[C@@H]2C(C)(C)[C@]12OC(C)=O (stereo partly drawn),2%,-15%,u,x,-6%
NC1=N[C@H](O)[C@H]2C3O[C@]4(O)O[C@H](C(O)[C@@]2(N1)[C@@H]4O)C3(O)CO (stereo partly drawn),6%,5%,-2%,x,5%
C=CCn1c(CSc2ccccc2[N+](=O)[O-])n[nH]c1=S,u,-41%,x,12µM*,-18%
CCCCCCCCCCCCC/C=C/[C@@H](O)[C@@H](N)COP(=O)(O)O,3%,5%,16%,x,-7%
CCOC(=O)[C@]12Cc3cc(Cl)ccc3[C@H]1N(Cc1ccccc1)C(=O)c1ccccc12,x,x,x,-5%,x
CCn1c(O)c(C(c2ccccn2)c2c(O)n(CC)c(=S)[nH]c2=O)c(=O)[nH]c1=S,50µM*,-2%,25µM*,-6%,1%
CCOP(=O)(OCC)c1cccc(P(=O)(c2ccccc2)c2ccccc2)c1O,-2%,u,x,-23%,3%
ClC(Br)Br,x,2%,9%,x,2%
CNc1ccc2nc3ccccc3[n+](C)c2c1,-25%,-41%,x,-23%,-16%
O=c1c2ccccc2nc(-c2ccco2)n1-c1ccccc1,6%,-1%,-6%,-3%,-29%
CN1C(=O)C(=Cc2ccc(OCCN(C)c3ccccn3)cc2)C(=O)N(C)C1=O,-9%,15%,7.9µM*,u,11%
NNc1n[nH]c(=S)n1N,2.8µM*,u,x,9%,u
COc1ccc(C)cc1NC(=O)CN1CCN(CC(=O)Nc2ccccc2F)CC1,17%,-22%,u,0%,-10%
Cc1cc(O)c2c(c1)C(=O)c1cc(O)cc(O)c1C2=O,-3%,-102%,22µM*,u,u
C[n+]1c(/C=C\c2ccc(O)c3ncccc23)[se]c2ccccc21,x,x,-7%[13.5 µM],x,x
c1ccc(CCN2CCCCCC2)nc1,x,x,13%[13.5 µM],x,x
